Reference: PubChem BioAssay (NCATS)
Several values for one entry are separate records, joined by “and”; a condition that tells them apart may be missing. Equal entries are not always repeated. Results filed as inconclusive are left out. Activity calls are given as the source filed them. Unless noted, calls follow the shape of the full dose curve.

Legend:
[1] = qHTS for Inhibitors of the Functional Ribonucleoprotein Complex (vRNP) of Lassa (LASV) Arenavirus: LASV Primary Screen - GLuc reporter signal (AID 1347082; calls by dose curve; tested in HEK293 reporter line; also: nearly all actives have a fitted effect of over 60% in size)
[2] = qHTS for Inhibitors of the Functional Ribonucleoprotein Complex (vRNP) of Lassa (LASV) Arenavirus: Viability assay - alamar blue signal for LASV Primary Screen (AID 1347083; calls by dose curve; tested in HEK293 reporter line; also: nearly all actives have a fitted effect of over 80% in size)
[3] = qHTS for Inhibitors of the Functional Ribonucleoprotein Complex (vRNP) of Lymphocytic Choriomeningitis Arenaviruses (LCMV): Viability assay - alamar blue signal for LCMV Primary Screen (AID 1347085; calls by dose curve; tested in HEK293 reporter line; also: nearly all actives have a fitted effect of over 80% in size)
[4] = target: Nucleoprotein (Lymphocytic choriomeningitis virus (strain Armstrong)) (UniProt P09992); assay: qHTS for Inhibitors of the Functional Ribonucleoprotein Complex (vRNP) of Lymphocytic Choriomeningitis Arenaviruses (LCMV): LCMV Primary Screen - GLuc reporter signal (AID 1347086); also: nearly all actives have a fitted effect of over 70% in size
[5] = Cytotoxicity counterscreen for inhibitors of SARS-CoV-2 cell entry (AID 1645845); also: nearly all actives have a fitted effect of over 50% in size; also: potency is read from the fitted curve at half-maximal effect
Outline: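 HEK293-ACE2 cells (Expi293F stably expressing human ACE2) seeded overnight, then compound for 1 h plus 48 h at 37C. Viability as ATP content by luminescence; normalized to wells with cells and media-only wells.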

[6] = Primary qHTS to identify inhibitors of SARS-CoV-2 cell entry (AID 1645846); conditions: activity change, negative = inhibition: at 57.1 µM (top of the series) unless noted; also: nearly all actives have a fitted effect of over 45% in size
Outline: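 HEK293-ACE2 (Expi293F, stable hACE2), 1500 cells/well, o/n 37C; cpd 23 nL pin, 1 h; MLV-PP w/ SARS-CoV-2-S (Wuhan-Hu-1, Δ19 C-term); 48 h 37C; Bright-Glo luminescence; normalized vs S-PP and bald PP.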

CRL-7250 = normal cell line; assay: qHTS assay to identify novel small-molecules to repurpose for Merkel cell carcinoma treatment (AID 1296009; active = well fitted inhibition curve with a large enough effect; also: nearly all actives have a fitted effect of over 60% in size); conditions: MCC and control cell lines, CellTiter-Glo viability, 72 h; series mostly up to 92 µM
Outline: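 Cells were incubated with compound for 72 hr at 37 degree celsius before CellTiter-Glo addition. Luminescence was normalized with no-cell wells as full cytotoxicity and DMSO as baseline.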

[7] = Primary qHTS for inhibitors of SARS-S pseudo-typed particle cell entry (AID 1479145); also: nearly all actives have a fitted effect of over 45% in size
[8] = Primary qHTS for Huh7 cytotoxicity: counterscreen for inhibitors of MERS-S pseudotyped particle cell entry (AID 1479147); conditions: outcome: dose series up to 57.1 µM unless noted
[9] = Primary qHTS for inhibitors of MERS-S pseudo-typed particle cell entry (AID 1479149); also: nearly all actives have a fitted effect of over 60% in size
[10] = Primary qHTS for Vero E6 cytotoxicity: counterscreen for inhibitors of SARS-S pseudo-typed particle cell entry (AID 1479150); conditions: outcome: dose series up to 57.1 µM unless noted

Sequence of Nucleoprotein (Lymphocytic choriomeningitis virus (strain Armstrong)) (P09992 whole entry, looked up): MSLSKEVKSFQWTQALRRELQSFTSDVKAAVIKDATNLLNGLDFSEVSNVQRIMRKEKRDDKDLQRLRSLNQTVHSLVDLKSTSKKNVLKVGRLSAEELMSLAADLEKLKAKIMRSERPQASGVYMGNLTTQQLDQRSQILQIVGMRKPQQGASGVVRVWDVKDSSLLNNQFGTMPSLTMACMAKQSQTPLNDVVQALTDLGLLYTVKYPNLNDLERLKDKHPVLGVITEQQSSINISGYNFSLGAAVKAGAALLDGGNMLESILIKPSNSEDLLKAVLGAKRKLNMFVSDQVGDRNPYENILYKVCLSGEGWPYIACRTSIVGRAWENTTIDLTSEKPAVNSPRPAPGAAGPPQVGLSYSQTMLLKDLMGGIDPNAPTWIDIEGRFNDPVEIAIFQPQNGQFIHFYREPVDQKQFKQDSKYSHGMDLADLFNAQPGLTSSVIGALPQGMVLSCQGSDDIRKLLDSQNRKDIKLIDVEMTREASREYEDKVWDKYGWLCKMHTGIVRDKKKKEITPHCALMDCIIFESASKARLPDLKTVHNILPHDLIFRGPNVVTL

CC(Cc1ccc(O)c(O)c1)(NN)C(=O)O (stereo unspecified)
inactive: Potency [1] | Potency [2] | Potency [3] | Potency [4] | Potency [5] | Potency (CRL-7250)
-34.1%: activity change, negative = inhibition [6]

O=C(/C=C/C=C/c1ccc2c(c1)OCO2)N1CCCCC1
inactive: Potency [1] | Potency [2] | Potency [3] | Potency [4] | Potency [5] | Potency (CRL-7250)
-9.28%: activity change, negative = inhibition [6]

Cc1ccc(Nc2cc(-c3cccc(N4C(=O)c5ccccc5C4=O)c3)ncn2)cc1NS(C)(=O)=O
active: Potency [5] 31.6 µM
inactive: Potency [1] | Potency [2] | Potency [3] | Potency [4] | Potency (CRL-7250)

Cc1cnc(Nc2cccc(CN3CCOCC3)c2)nc1Nc1cccc(S(=O)(=O)NC(C)(C)C)c1
inactive: Potency [1] | Potency [2] | Potency [3] | Potency [4] | Potency [5] | Potency (CRL-7250)

Cc1cc(NC(=O)Nc2ccc(N(C)C)cc2)c2cc(F)cc(F)c2n1
inactive: Potency [1] | Potency [2] | Potency [3] | Potency [4] | Potency [5] | Potency (CRL-7250)
-12.4% [at 27.1 µM]: activity change, negative = inhibition [6]

CCCCCCCCCC(=O)N[C@@H](Cc1c[nH]c2ccccc12)C(=O)N[C@H](CC(N)=O)C(=O)N[C@@H](CC(=O)O)C(=O)N[C@@H]1C(=O)NCC(=O)N[C@@H](CCCN)C(=O)N[C@@H](CC(=O)O)C(=O)N[C@H](C)C(=O)N[C@@H](CC(=O)O)C(=O)NCC(=O)N[C@H](CO)C(=O)N[C@@H]([C@@H](C)CC(=O)O)C(=O)N[C@@H](CC(=O)c2ccccc2N)C(=O)O[C@@H]1C
-32.9% [at 27.1 µM]: activity change, negative = inhibition [6]
inactive: Potency [1] | Potency [2] | Potency [3] | Potency [4] | Potency [7] | outcome [8] inactive [at 26.4 µM] | Potency [9] | outcome [10] | Potency [5] | Potency [6] | Potency (CRL-7250)

O=C(O)CCn1c2c(c3ccccc31)C[C@H](NS(=O)(=O)c1ccc(F)cc1)CC2
-25.2% and -23.3%: activity change, negative = inhibition [6]
inactive: Potency [1] | Potency [2] | Potency [3] | Potency [4] | Potency [7] | outcome [8] | Potency [9] | outcome [10] | Potency [5] | Potency (CRL-7250)

CC1CCN(c2cc(N3CCN(C)CC3)ccc2NC(=O)c2cc(C#N)c[nH]2)CC1
-17.8%: activity change, negative = inhibition [6]
inactive: Potency [1] | Potency [2] | Potency [3] | Potency [4] | Potency [5] | Potency (CRL-7250)

Cc1cc(O)c2c(c1)C(=O)c1cccc(O)c1C2=O
inactive: Potency [1] | Potency [2] | Potency [3] | Potency [4] | Potency [5] | Potency (CRL-7250)

Nc1[nH]nc2nnc(-c3c(-c4ccccc4)nn4ccccc34)cc12
inactive: Potency [1] | Potency [2] | Potency [3] | Potency [4] | Potency [5] | Potency (CRL-7250)
-11.3%: activity change, negative = inhibition [6]

O=C(O)CCC=CCC[C@@H]1[C@H](N2CCCCC2)[C@@H](O)C[C@@H]1OCc1ccc(-c2ccccc2)cc1
inactive: Potency [1] | Potency [2] | Potency [3] | Potency [4] | outcome [8] | Potency [9] | outcome [10] | Potency [5] | Potency (CRL-7250)

CC1COC2(CCN(c3nc(=O)c4cc(C(F)(F)F)cc([N+](=O)[O-])c4s3)CC2)O1 (stereo unspecified)
inactive: Potency [1] | Potency [2] | Potency [3] | Potency [4] | Potency [5] | Potency (CRL-7250)

COC1=C(OC)C(=O)C(CC=C(C)CCC=C(C)CCC=C(C)CCC=C(C)CCC=C(C)CCC=C(C)CCC=C(C)CCC=C(C)CCC=C(C)CCC=C(C)C)=C(C)C1=O
inactive: Potency [1] | Potency [2] | Potency [3] | Potency [4] | outcome [7] inactive [at 5.34 µM] | outcome [8] inactive [at 5.34 µM] | outcome [9] inactive [at 5.34 µM] | outcome [10] inactive [at 5.34 µM] | outcome [6] inactive [at 5.25 µM] | Potency (CRL-7250)
